# Measurements: paper PMC5540273 (PLoS ONE, 2017)
# System: CDKL3
# Settings: concentration: 1 μM, replicates: in singlicate; n = 1
# 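Note: KINOMEscan kinase panel screen.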
row,Compound,%Inh [%]
1,COc1ccc(-n2cnc3c(N)ncnc32)cc1 [SKF-97236],0
2,COc1cc(Nc2nccc(N3CCC(NC(=O)C(C)c4ccc(Cl)cc4)C3)n2)cc(OC)c1OC (centres unmarked) [GSK1379757],0
3,Cc1nn2c(=O)cc(N3CCOCC3)nc2n1Cc1cccc(Cl)c1Cl [GSK2342769],0
4,COc1ccc(-c2cc3c(C)nc(N)nc3n([C@H]3CC[C@H](O)CC3)c2=O)cn1,0
5,COc1cc2ncn(-c3cc(OCc4ccncc4)c(C(N)=O)s3)c2cc1OC [GSK336313],0
6,COc1cc(Nc2nccc(N3CCC(NC(=O)C4COc5ccccc5O4)C3)n2)cc(OC)c1OC (centres unmarked) [GSK1379761],0
7,Nc1ncnc2c1ncn2-c1cccc(F)c1 [SKF-97560],0
8,CCC(=O)c1c(-c2ccccc2)c2cc(Cl)ccc2c(=O)n1Cc1cc(C(=O)NC2CC2)n(C)n1,0
9,Nc1n[nH]c2ncc(-c3ccccc3)cc12 [SB-517081],0
10,Cc1nc(N(C)[C@H]2CN(C(=O)CC#N)CC[C@H]2C)c2cc[nH]c2n1,0
11,CC(C)(C)c1ccc(C(=O)Nc2cn3cc(-c4ccccc4)ccc3n2)cc1,0
12,FC(F)(F)c1ccc(-c2ncn(CCCN3CCOCC3)c2-c2ccncc2)cc1 [SB-217780],0
13,O=C(Nc1n[nH]c2nc(-c3ccccc3)c(Cl)cc12)C1CC1 [SB-734909],2
14,COc1ccc(-c2cc3c(C)nc(N)nc3n([C@H]3CC[C@H](OCCO)CC3)c2=O)cn1,29
15,Cc1ccc(-c2ccc3c(ccc4sc5c(c43)NC[C@@H](C)N=C5N(C)C)n2)cn1,0
16,Nc1n[nH]c2nnc(-c3ccccc3)c(-c3ccccc3)c12 [GW554060],0
17,CCC(=O)c1c(-c2ccccc2)c2cc(Cl)ccc2c(=O)n1Cc1ccc(C(=O)O)cc1,0
18,CCS(=O)(=O)c1ccc(OC)c(Nc2ncc(-c3ccc(F)cc3)o2)c1.Cl [GW591947],59
19,CCS(=O)c1ccc(-c2coc3ccc(-c4nnc(C)o4)cc23)cc1 (centres unmarked),0
20,O=C(NCc1cccs1)c1cc(C(=O)c2c(Cl)cccc2Cl)c[nH]1 [GW823670],21
21,COc1cccc(C2=C(N(C)c3ccccc3)C(=O)NC2=O)c1 [SB-334865],0
22,OCCCNc1nccc(-c2c(-c3cccc(C(F)(F)F)c3)nn3cc(C(F)(F)F)ccc23)n1 [GW630813],0

# System: CDKL5
# Settings: concentration: 1 μM, replicates: in singlicate; n = 1
row,Compound,%Inh [%]
1,CCCC(=O)Nc1n[nH]c2ncc(-c3cccc4ccccc34)cc12 [SB-642057],3
2,Nc1nc(N)c2nc(-c3ccccc3)[nH]c2n1 [SKF-12778],4
3,Cl.c1ccc(Cn2cnc3cc(Nc4ncnc5ccccc45)ccc32)cc1 [GW272142],0
4,COc1cccc(-n2cnc3c(N)ncnc32)c1 [SKF-97416],14
5,COC(=O)c1c(-c2ccccc2)c2cc(Br)ccc2c(=O)n1Cc1ccc(S(C)(=O)=O)cc1,26
6,COc1cccc(C2=C(Nc3cccc(C(=O)O)c3)C(=O)NC2=O)c1 [SB-390770],0
7,O=C1NC(=O)C(c2ccccc2)=C1Nc1cccc(O)c1 [SB-390534],0
8,O=c1cc(N2CCOCC2)nc2n(Cc3ccc(F)c(Cl)c3)ccn12 [GSK2297099],10
9,Cc1nnc(-c2ccc3ncn(-c4ccc(S(C)=O)cc4)c3c2)o1 (centres unmarked),0
10,CCc1nc(-c2cccc(C)c2)c(-c2ccncc2)s1,0
11,CCn1c(-c2ccoc2)nc2cnccc21 [SB-733887],0
12,COc1cc2ncn(-c3cc(OCc4ccc(S(C)(=O)=O)cc4)c(C(N)=O)s3)c2cc1OC [GW869979],15
13,COc1ccc(-c2coc3ccc(-c4nnc(SCc5cccc(C#N)c5)o4)cc23)cc1,9
14,Fc1cccc(CSc2nnc(-c3ccc4c(c3)CCO4)o2)c1,16
15,Cc1ccc(Oc2ccc(Nc3ncnc4cc[nH]c34)cc2C)cn1,3
16,COc1ccc(-n2cnc3c(N)ncnc32)cc1 [SKF-97236],0
17,COc1cc(Nc2nccc(N3CCC(NC(=O)C(C)c4ccc(Cl)cc4)C3)n2)cc(OC)c1OC (centres unmarked) [GSK1379757],0
18,Cc1nn2c(=O)cc(N3CCOCC3)nc2n1Cc1cccc(Cl)c1Cl [GSK2342769],8
19,COc1ccc(-c2cc3c(C)nc(N)nc3n([C@H]3CC[C@H](O)CC3)c2=O)cn1,0

row,Compound,%Inh [%]
1,COc1cc2ncn(-c3cc(OCc4ccncc4)c(C(N)=O)s3)c2cc1OC [GSK336313],2
2,COc1cc(Nc2nccc(N3CCC(NC(=O)C4COc5ccccc5O4)C3)n2)cc(OC)c1OC (centres unmarked) [GSK1379761],0
3,Nc1ncnc2c1ncn2-c1cccc(F)c1 [SKF-97560],21
4,CCC(=O)c1c(-c2ccccc2)c2cc(Cl)ccc2c(=O)n1Cc1cc(C(=O)NC2CC2)n(C)n1,6
5,Nc1n[nH]c2ncc(-c3ccccc3)cc12 [SB-517081],0
6,Cc1nc(N(C)[C@H]2CN(C(=O)CC#N)CC[C@H]2C)c2cc[nH]c2n1,6
7,CC(C)(C)c1ccc(C(=O)Nc2cn3cc(-c4ccccc4)ccc3n2)cc1,0
8,FC(F)(F)c1ccc(-c2ncn(CCCN3CCOCC3)c2-c2ccncc2)cc1 [SB-217780],16
9,O=C(Nc1n[nH]c2nc(-c3ccccc3)c(Cl)cc12)C1CC1 [SB-734909],0
10,COc1ccc(-c2cc3c(C)nc(N)nc3n([C@H]3CC[C@H](OCCO)CC3)c2=O)cn1,0
11,Cc1ccc(-c2ccc3c(ccc4sc5c(c43)NC[C@@H](C)N=C5N(C)C)n2)cn1,0
12,Nc1n[nH]c2nnc(-c3ccccc3)c(-c3ccccc3)c12 [GW554060],0
13,CCC(=O)c1c(-c2ccccc2)c2cc(Cl)ccc2c(=O)n1Cc1ccc(C(=O)O)cc1,0
14,CCS(=O)(=O)c1ccc(OC)c(Nc2ncc(-c3ccc(F)cc3)o2)c1.Cl [GW591947],0
15,CCS(=O)c1ccc(-c2coc3ccc(-c4nnc(C)o4)cc23)cc1 (centres unmarked),0
16,O=C(NCc1cccs1)c1cc(C(=O)c2c(Cl)cccc2Cl)c[nH]1 [GW823670],0
17,COc1cccc(C2=C(N(C)c3ccccc3)C(=O)NC2=O)c1 [SB-334865],0
18,OCCCNc1nccc(-c2c(-c3cccc(C(F)(F)F)c3)nn3cc(C(F)(F)F)ccc23)n1 [GW630813],11
